High-throughput results: PubChem, National Center for Advancing Translational Sciences (NCATS)
The list is not random: actives were taken first. Their share in the collection is about 2.3%.
Rango complex inh – qHTS Assay for Inhibitors of Rango (Ran-regulated importin-beta cargo) - Importin beta complex formation; Potency, µM (highest dose often 92.2 µM); Rango CFP/YFP FRET sensor + importin beta, 45 min; Importin subunit beta-1 (Homo sapiens), Q14974; actives 0.031% (n = 340,000); AID 540263, 2011; calls by dose curve; further: nearly all actives have a fitted effect of over 15% in size
Target sequence (Q14974 whole entry, looked up): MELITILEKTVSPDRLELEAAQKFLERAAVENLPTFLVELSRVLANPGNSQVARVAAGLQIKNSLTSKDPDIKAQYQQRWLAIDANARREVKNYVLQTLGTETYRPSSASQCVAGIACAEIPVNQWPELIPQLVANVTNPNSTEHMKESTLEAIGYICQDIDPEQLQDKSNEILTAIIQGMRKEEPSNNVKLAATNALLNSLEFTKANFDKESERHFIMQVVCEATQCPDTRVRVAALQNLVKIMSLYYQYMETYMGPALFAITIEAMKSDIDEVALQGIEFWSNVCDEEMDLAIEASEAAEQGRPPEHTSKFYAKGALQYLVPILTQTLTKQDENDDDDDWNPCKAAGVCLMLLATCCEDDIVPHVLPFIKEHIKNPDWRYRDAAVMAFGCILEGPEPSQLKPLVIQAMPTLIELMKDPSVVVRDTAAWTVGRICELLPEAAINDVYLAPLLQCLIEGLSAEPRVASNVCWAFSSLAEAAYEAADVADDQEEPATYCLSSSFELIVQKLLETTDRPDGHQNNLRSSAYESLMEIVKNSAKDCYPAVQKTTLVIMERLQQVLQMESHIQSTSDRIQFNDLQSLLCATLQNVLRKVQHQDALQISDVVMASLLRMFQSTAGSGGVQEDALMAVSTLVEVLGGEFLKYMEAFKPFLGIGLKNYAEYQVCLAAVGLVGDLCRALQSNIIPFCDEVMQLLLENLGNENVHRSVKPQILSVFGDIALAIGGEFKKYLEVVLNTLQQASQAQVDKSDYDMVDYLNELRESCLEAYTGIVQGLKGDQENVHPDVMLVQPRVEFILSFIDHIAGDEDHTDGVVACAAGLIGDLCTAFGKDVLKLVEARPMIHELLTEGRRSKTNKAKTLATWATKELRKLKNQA
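FRET biosensor (snurportin 1 IBB flanked by EYFP and cerulean), 50 nM, with compound 5 min, then 0.125 microM importin beta in PBS, 1 mM DTT, 0.02% Tween-20, 0.1% BSA. CFP/YFP ratio read after 45 min at room temperature; pre-read flags interference.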
A549 tox-1 – Nrf2 qHTS screen for inhibitors: counterscreen for cytotoxicity | A549 ARE-Fluc cells, CellTiter-Fluor viability, 18-24 h | Potency, µM (titrated, usually from 46 µM), actives largely listed as inhibitors | actives 0.16% (n = 390,000)
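Cytotoxicity counterscreen: CellTiter-Fluor fluorescence was measured in A549 ARE_Fluc cells after 18-24 h of compound exposure in a concentration series. The subsequent BugLite luminescent read reports ARE-luciferase activity.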
Rango release inh – qHTS Assay for Inhibitors of RanGTP induced Rango (Ran-regulated importin-beta cargo) - Importin beta complex dissociation. Snurportin-1 (Homo sapiens) + GTP-binding nuclear protein Ran (Homo sapiens) + Importin …. Biochemical FRET Rango-importin beta, RanGTP-induced dissociation. Potency, µM (top dose mostly 46.1 µM). actives 0.071% (n = 340,000); calls by dose curve; further: nearly all actives have a fitted effect of over 45% in size
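Compounds sat 5 min at room temperature with 0.1 uM Rango biosensor plus 0.25 uM importin beta, then FRET pre-read. RanGTP-RCC1 (0.6 uM Ran, 2mM GTP, 0.2 uM RCC1) added for 45 min, and the CFP/YFP post-read measured blocked complex dissociation.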
Nrf2 inh – Nrf2 qHTS screen for inhibitors. A549 ARE-Fluc reporter, luciferase luminescence, 18-24 h. Potency, µM (highest dose often 46 µM), actives largely listed as inhibitors. actives 2.1% (n = 360,000); further: nearly all actives have a fitted effect of over 60% in size
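A549 ARE_Fluc cells, 5000/well, 5% FBS OPTI-MEM; compounds in dose-response, 18-24 h at 37 °C/5% CO2; CellTiter-Fluor viability read (Ex 405/Em 525), then BugLite luciferase luminescence = Nrf2 activity.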
Nrf2 activator – qHTS of Nrf2 Activators. AREc32 ARE-luciferase reporter (MCF7-derived line), luminescence, 24 h. actives 0.31% (n = 410,000). AID 624171, 2012. Potency, µM (series often up to 46.1 µM), actives largely listed as activators; further: nearly all actives have a fitted effect of over 65% in size
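Luciferase luminescence (Steady-Glo, 30 min at room temperature) served as the read-out of ARE activation in AREc32 cells treated with compounds for 24 hr at 37 deg C.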
FLuc enzyme inh – Nrf2 qHTS screen for inhibitors: Purified Fluc Biochemical Counterscreen for Hit Validation; shares compounds with Nrf2 inh; purified firefly luciferase, luminescence inhibition; Potency, µM (highest dose often 57.5 µM), usual class: inhibitors; actives 4% (n = 1,400); AID 720522, 2013; further: nearly all actives have a fitted effect of over 65% in size
A549 tox-2 – Nrf2 qHTS screen for inhibitors: A549 ARE-Fluc Cytotoxicity Counterscreen for Hit Validation | Potency, µM (top dose mostly 46.1 µM), hits mostly inhibitors | A549 ARE-Fluc cells, cytotoxicity counterscreen | shares compounds with Nrf2 inh | actives 2% (n = 1,400) | AID 720523, 2013;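 further: cells exposed to compounds for 18 to 24 hours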
Nrf2 ARE inh – Nrf2 qHTS screen for inhibitors: Nrf2 A549 ARE-Fluc Confirmation Assay for Hit Validation | shares compounds with Nrf2 inh | A549 ARE-firefly luciferase reporter, luminescence | Potency, µM (series often up to 46.1 µM), most hits filed as inhibitors | actives 74% (n = 1,400); further: nearly all actives have a fitted effect of over 65% in size
Of the large screens only hits and unclear results are named; the others gave an inactive call (follow-up assays come after a bar, where shown). Unless noted, the call rests on the fitted dose curve; in most records, active means well fitted curve in the direction sought with a large enough effect; inconclusive means small, poorly fitted or top-dose-only effect, or another doubt; inactive means no such curve, though single readings can be large; an effect the other way counts as inactive or inconclusive.

CCN(CC)S(=O)(=O)c1ccc2oc(SCC3CN=C(c4ccc(OC)cc4)S3)nc2c1 (centres undefined)	Nrf2 inh 6.5µM | FLuc enzyme inh inactive | A549 tox-2 inactive | Nrf2 ARE inh inconclusive
COc1ccccc1NC(=O)CN1C(=O)C2(SCC(=O)N2c2ccc(F)c(F)c2)c2ccccc21 (centres undefined)	Nrf2 inh inconclusive (no result: Rango complex inh, Rango release inh)
COC(=O)[C@]12CCCCC=C1N(Cc1cccc3ccccc13)C(=O)[C@H](CC(=O)NCCC(C)C)C2	none (no result: Rango complex inh, A549 tox-1, Rango release inh, Nrf2 inh)
CCC[n+]1c(/C=C/c2c(OC)cc(OC)cc2OC)ccc2ccccc21	none (no result: Rango complex inh, A549 tox-1, Rango release inh, Nrf2 inh, Nrf2 activator) | FLuc enzyme inh inactive | A549 tox-2 7.3µM | Nrf2 ARE inh 2.3µM
C=C1C(=O)OC2C1CCC(C)C1C=CC(=O)C12C (centres undefined)	Rango complex inh inconclusive, Nrf2 inh inconclusive, Nrf2 activator inconclusive
Cc1ccc(NC(=O)CSc2nc(O)c(Cc3ccccc3)c(=O)n2-c2ccccc2)cc1	none
Cc1cccn2c(=O)c(C=O)c(N3CCCCC3)nc12	Nrf2 inh inconclusive
C=CCN(c1ccccc1)S(=O)(=O)c1cccc(C(=O)Nc2nc3ccccc3[nH]2)c1	A549 tox-1 inconclusive, Nrf2 inh 2.9µM | FLuc enzyme inh inactive | A549 tox-2 inactive | Nrf2 ARE inh 5.8µM
COc1ccc2nc(C)cc(SCC(=O)N/N=C/c3ccc(O)c(O)c3)c2c1	none
COc1cc2ncnc(NCc3cccs3)c2cc1OC	none
COC(=O)C1CC1[C@H](NC(=O)c1cccnc1)c1ccccc1 (some centres undefined)	none (no result: Rango complex inh, Rango release inh, Nrf2 activator)
O=c1c(-c2ccco2)[n+]([O-])c2ccccc2n1OCc1ccccc1F	Rango complex inh inconclusive, A549 tox-1 inconclusive, Nrf2 inh inconclusive, Nrf2 activator inconclusive
CCc1nnc2sc(-c3ccc(NC(=O)c4ccco4)cc3)nn12	none
Nc1ncnc2c(C3OC(CO)C(O)C3O)c[nH]c12 (centres undefined)	A549 tox-1 inconclusive, Nrf2 inh 0.23µM | FLuc enzyme inh inactive | A549 tox-2 inconclusive | Nrf2 ARE inh 0.1µM
O=C(Nc1nnc(-c2ccco2)s1)C1CCN(S(=O)(=O)c2ccc(Cl)cc2)CC1	none
Cc1ccc(S(=O)(=O)Nc2cc(S(=O)(=O)c3ccc(C)cc3)c(O)c3cccnc23)cc1	none (no result: Rango complex inh, Rango release inh, Nrf2 activator)
COc1ccc(CNC(=O)c2ccc3c(c2)CCN3S(=O)(=O)c2ccccc2)cc1	Nrf2 inh inconclusive (no result: Rango complex inh, Rango release inh)
Cc1cnc(NC(=O)c2cccc(S(=O)(=O)N3CC(C)OC(C)C3)c2)s1 (centres undefined)	none
Cc1ccc(S(=O)(=O)N(C)Cc2ccc(C(=O)N/N=C/c3ccc(OC(F)F)cc3OC(F)F)cc2)cc1	Nrf2 inh 9.2µM | FLuc enzyme inh inactive | A549 tox-2 inactive | Nrf2 ARE inh 4.6µM
NC(=S)N/N=C/c1ncc(C(F)(F)F)cc1Cl	A549 tox-1 inconclusive, Nrf2 inh 4.1µM | FLuc enzyme inh inactive | A549 tox-2 inconclusive | Nrf2 ARE inh 5.2µM
O=S(=O)(c1ccc2c(c1)C(=NO)c1cc(S(=O)(=O)N3CCCCC3)ccc1-2)N1CCCCC1	A549 tox-1 inconclusive, Nrf2 inh inconclusive
Cc1ccc(-c2csc3ncnc(SCC(=O)Nc4nnc(C)s4)c23)cc1	Nrf2 inh inconclusive
CC1Cc2cc(S(=O)(=O)N3CCN(c4ccc(Cl)cc4)CC3)ccc2N1C(=O)C1CC1 (centres undefined)	Nrf2 inh 7.3µM | FLuc enzyme inh inactive | A549 tox-2 inactive | Nrf2 ARE inh 8.2µM
CC1CCC(C(C)C)C(OC(=O)Cn2c(-c3ccc(F)cc3)[n+](C)c3ccccc32)C1 (centres undefined)	A549 tox-1 inconclusive, Nrf2 inh 8.2µM | FLuc enzyme inh inactive | A549 tox-2 inconclusive | Nrf2 ARE inh 9.2µM
O=C(Oc1cccnc1)c1ccc([N+](=O)[O-])cc1Cl	Nrf2 inh 1µM | FLuc enzyme inh inactive | A549 tox-2 inconclusive
Cc1ccc(S(=O)(=O)N2CCN(C(=O)C3CCN(c4ncnc5sc(C)c(C)c45)CC3)CC2)c(C)c1	Nrf2 inh 8.2µM | FLuc enzyme inh inactive | A549 tox-2 inactive | Nrf2 ARE inh 12µM
CC(=O)c1cn(CC(=O)Nc2cccc(C)c2C)c2ccccc12	Nrf2 inh 5.2µM | FLuc enzyme inh inactive | A549 tox-2 inactive | Nrf2 ARE inh inconclusive
CCOc1ccc(-c2nc(Cn3c(=O)cc(-c4ccccc4)c4c(C)nn(C)c43)c(C)o2)cc1	Nrf2 inh 5.8µM (no result: Rango complex inh, Rango release inh) | FLuc enzyme inh inactive | A549 tox-2 inactive | Nrf2 ARE inh inactive
Cc1cc(OCC(=O)Nc2ccncc2)cc(C)c1Br	Nrf2 inh 9.2µM | FLuc enzyme inh inactive | A549 tox-2 inactive | Nrf2 ARE inh 8.2µM
COc1cc2c(cc1OC)CN(C(=O)CN1CCN(S(=O)(=O)c3ccccc3Br)CC1)CC2	Nrf2 inh 1.8µM | FLuc enzyme inh inactive | A549 tox-2 inactive | Nrf2 ARE inh inactive
COc1ccc(-c2nc(CSCC(=O)N3CCN(c4ccc(OC)cc4)CC3)c(C)o2)cc1	Nrf2 inh 4.6µM (no result: Rango complex inh, Rango release inh) | FLuc enzyme inh inactive | A549 tox-2 inactive | Nrf2 ARE inh 9.2µM
CCN(CC)c1ccc(/C=C/c2ccncc2)cc1	none (no result: Rango complex inh, A549 tox-1, Rango release inh, Nrf2 inh, Nrf2 activator) | FLuc enzyme inh inactive | A549 tox-2 6.5µM | Nrf2 ARE inh 1.5µM
CCc1ccc(OCc2nc(-c3ccc(-n4cccc4)cc3)no2)cc1	Nrf2 inh inconclusive (no result: Rango complex inh, Rango release inh)
CCN(CC)S(=O)(=O)c1cc(NC(=O)c2ccc(-n3cncn3)c([N+](=O)[O-])c2)ccc1C	A549 tox-1 inconclusive, Nrf2 inh 4.1µM | FLuc enzyme inh inactive | A549 tox-2 inactive | Nrf2 ARE inh 6.5µM
Cc1ccc(S(=O)(=O)N2CCC(C(=O)Nc3ccc(S(=O)(=O)N4CCOCC4)cc3)CC2)cc1	Nrf2 inh inconclusive
O=C(OC1CCOC1=O)c1cc(S(=O)(=O)N2CCOCC2)c(Cl)cc1Cl (centres undefined)	none
